According to PubChem BioAssay (NCI):
The panel holds about 83,000 compounds, 20% with a hit somewhere; the sample as a whole holds those more often.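 Results are percent growth after 48 hours of single-concentration exposure. 100 means growth as in untreated cells, lower positive values show inhibition; negative values down to -100 show cell death.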 A number with no mark means an inactive call. Calls of active or inactive are those of the source. The calls were made as follows: active = growth percent below 10; inactive = the rest.

Experiments:
Assay in all cases: NCI-60 one-dose screen, 48 h (100 = growth as untreated, 0 = no growth, -100 = all killed)
Settings in all cases: 10 µM unless noted
[1] = system: HCT-15 colon
[2] = system: HT29 colon
[3] = system: SNB-75 CNS
[4] = system: SNB-19 CNS
[5] = system: U251 CNS
[6] = system: PC-3 prostate
[7] = system: SK-MEL-5 melanoma
[8] = system: UACC-62 melanoma
[9] = system: LOX IMVI melanoma
[10] = system: SK-MEL-28 melanoma

In the case of `COc1ccc(C(=O)OC2C(OC3C(O)COC(O[C@H]4C[C@H]5[C@@H]6CC=C7C[C@@H](O)CC[C@]7(C)[C@H]6CC[C@]5(C)[C@H]4[C@H](C)C(=O)CCC(C)C)C3OC(C)=O)OCC(O)C2O)cc1` (stereo not given in full), the growth [1] was -51.5% (active), the growth [2] was 0.168% (active) and the growth [3] was -9.67% (active). For the same compound, the growth [4] was -22.8% (active), the growth [5] was -42.8% (active) and the growth [6] was -32.6% (active). The growth [7] was -77.1% (active), the growth [8] was -49.9% (active) and the growth [9] was -49.8% (active). The growth [10] was -54.6% (active).
`COc1cc(CN(c2ccc(C)cc2)C2OC(=O)c3ccccc32)cc(OC)c1OC` (stereo not given) was tested, and the growth [1] was 6.19% (active), the growth [2] was 18.9% and the growth [3] was 6.43% (active). It also gave a growth [4] of 38.6%, a growth [5] of 32.3% and a growth [6] of 51.8%. It also gave a growth [7] of 19.9%, a growth [8] of 45.9% and a growth [9] of 42.7%. It also gave a growth [10] of 51.8%.
With `CN(C)CC(=O)c1ccc2cc(Br)c3ccccc3c2c1` the growth [1] was 62.1%, the growth [2] was 9.4% (active) and the growth [3] was 83.7%. For the same compound, the growth [4] was 69.7%, the growth [5] was 53.3% and the growth [6] was 57.2%. For the same compound, the growth [7] was 83%, the growth [8] was 79.1% and the growth [9] was 43.6%. For the same compound, the growth [10] was 99.1%.
For `COc1ccc2c(c1)sc1nc(-c3ccccc3)c(-c3cccc4ccccc34)n12`, the growth [1] was 23%, the growth [2] was 1.35% (active) and the growth [3] was 23.2%. For the same compound, the growth [4] was 29.8%, the growth [5] was 21.3% and the growth [6] was 24.3%. The growth [7] was 24.9%, the growth [8] was 35.5% and the growth [9] was 38.6%. The growth [10] was 52.1%.
`C[N+](C)(C)CC(=O)N/N=C\c1ccco1` was tested, and the growth [1] was 102%, the growth [2] was 92.6% and the growth [3] was 83.2%. It also gave a growth [4] of 112%, a growth [5] of 98.7% and a growth [6] of 95.8%. It also gave a growth [7] of 101%, a growth [8] of 101% and a growth [9] of 101%. The growth [10] was 105%.
With `CNCCCn1c2c(c3ccc(Cl)cc3c1=O)C(=O)c1cc(OC)cnc1-2` the growth [1] was -57.6% (active), the growth [2] was -80.5% (active) and the growth [3] was 14.7%. The growth [4] was 28.3%, the growth [5] was -86.5% (active) and the growth [6] was 38.6%. The growth [7] was 32.4%, the growth [8] was 11% and the growth [9] was -83.7% (active). For the same compound, the growth [10] was 72.2%.
Compound `O=c1oc2ccccc2cc1-c1cc(-c2ccc(-c3cc(-c4cc5ccccc5oc4=O)nc(-c4cc5ccccc5oc4=O)c3)cc2)cc(-c2cc3ccccc3oc2=O)n1` has a growth [1] of 103%, a growth [2] of 108% and a growth [3] of 97.5%. For the same compound, the growth [4] was 96.9%, the growth [5] was 99.6% and the growth [6] was 101%. For the same compound, the growth [7] was 101%, the growth [8] was 99.1% and the growth [9] was 102%. It also gave a growth [10] of 108%.
`CS(=O)(=O)c1ccc(C(=O)N/N=C/c2ccccc2O)cc1` gave a growth [1] of 18%, a growth [2] of 43.6% and a growth [3] of 77.8%. It also gave a growth [4] of 45.4%, a growth [5] of 27.8% and a growth [6] of 54.3%. It also gave a growth [7] of 32.2%, a growth [8] of 16.4% and a growth [9] of 21.4%. The growth [10] was 55.9%.
Compound `CC(C)CC1NC(=O)C(CC(C)C)N(CO)C1=O` (stereo not given) has a growth [1] of 103%, a growth [2] of 94.3% and a growth [3] of 93.4%. For the same compound, the growth [4] was 99.6%, the growth [5] was 111% and the growth [6] was 97.3%. For the same compound, the growth [7] was 104%, the growth [8] was 96.9% and the growth [9] was 106%. The growth [10] was 121%.
`COc1ccc(C2c3cccn3-c3ccccc3N2C(C)=O)cc1` (stereo not given) was tested, and the growth [1] was 87.7%, the growth [2] was 115% and the growth [3] was 77.4%. It also gave a growth [4] of 100%, a growth [5] of 106% and a growth [6] of 78.4%. The growth [7] was 96.1%, the growth [8] was 86.3% and the growth [9] was 96.1%. For the same compound, the growth [10] was 108%.
In the case of `c1cc(C2CCCCC2)ccc1-c1cnc2nonc2n1`, the growth [1] was 9.57% (active), the growth [2] was 3.11% (active) and the growth [3] was 26.6%. The growth [4] was 37.2%, the growth [5] was 21.6% and the growth [6] was 23.9%. The growth [7] was 22.6%, the growth [8] was 8.73% (active) and the growth [9] was 2.13% (active). For the same compound, the growth [10] was 65.5%.
For `COc1ccc2nc3ccccc3c(NCc3ccc(C)cc3)c2c1`, the growth [1] was 11.4%, the growth [2] was 1.23% (active) and the growth [3] was 46.6%. The growth [4] was 29.2%, the growth [5] was 15.3% and the growth [6] was 11.4%. The growth [7] was 34.4%, the growth [8] was 55.7% and the growth [9] was -6.01% (active). It also gave a growth [10] of 66.4%.
In the case of `COc1ccc(-c2cc(-c3cn(-c4cccc(Cl)c4)nc3-c3ccc(OC)cc3)[nH]c(=S)n2)cc1`, the growth [1] was 95.4%, the growth [2] was 20.6% and the growth [3] was 102%. The growth [4] was 81.6%, the growth [5] was 72.6% and the growth [6] was 67.3%. For the same compound, the growth [7] was 88.5%, the growth [8] was 88% and the growth [9] was 7.63% (active). The growth [10] was 95.5%.
Work on `CC1(C)OC2OC3C(CN)OC(c4ccccc4)OC3C2O1` (stereo not given) yielded a growth [1] of 125%, a growth [2] of 106% and a growth [3] of 92.4%. The growth [4] was 110%, the growth [5] was 104% and the growth [6] was 97.1%. For the same compound, the growth [7] was 106%, the growth [8] was 105% and the growth [9] was 97.9%. For the same compound, the growth [10] was 114%.
`C#CCO[C@H]1CC[C@H](OCC#C)[C@@H]2[C@H]1[C@H]1C[C@@H]3[C@@]4(C)CCC[C@@](C)(C(=O)OC)[C@@H]4CC[C@@]23C=C1C(C)C` showed a growth [1] of 91.8%, a growth [2] of 53.6% and a growth [3] of 94.7%. The growth [4] was 96.1%, the growth [5] was 46.8% and the growth [6] was 44.8%. For the same compound, the growth [7] was 87.6%, the growth [8] was 74.6% and the growth [9] was -64.5% (active). The growth [10] was 102%.
In the case of `Cc1ccc(Nc2cc(Cl)c([N+](=O)[O-])cc2[N+](=O)[O-])cc1`, the growth [1] was 16.8%, the growth [2] was 3.12% (active) and the growth [3] was 96%. For the same compound, the growth [4] was 85.8%, the growth [5] was 25.8% and the growth [6] was 55.3%. The growth [7] was 53.6%, the growth [8] was 48.7% and the growth [9] was 9.04% (active). The growth [10] was 71.5%.
`Clc1cc(Cl)cc(-c2cnc3nonc3n2)c1` was tested, and the growth [1] was 64.4%, the growth [2] was 92.8% and the growth [3] was 99%. The growth [4] was 93.4%, the growth [5] was 106% and the growth [6] was 90.9%. It also gave a growth [7] of 107%, a growth [8] of 83.1% and a growth [9] of 95%. For the same compound, the growth [10] was 91.5%.
With `COc1cccc(/C(C)=N/NC(=O)CSc2nc3ccccc3c(=O)n2CCc2ccc(S(N)(=O)=O)cc2)c1` the growth [1] was 69.7%, the growth [2] was 2.6% (active) and the growth [3] was 42.1%. For the same compound, the growth [4] was 24.7%, the growth [5] was -55.4% (active) and the growth [6] was 7.25% (active). The growth [7] was 1.45% (active), the growth [8] was 25.1% and the growth [9] was 26%. It also gave a growth [10] of 67.5%.
With `CC(C)(C)[Si](C)(C)OC1[C@@H](O[Si](C)(C)C(C)(C)C)[C@@H](CNC(=O)NC(=O)NC(=O)CCl)O[C@H]1n1cnc2c(NC(=O)Nc3ccccc3)ncnc21` (stereo not given in full) the growth [1] was 79%, the growth [2] was -11.4% (active) and the growth [3] was 80.2%. For the same compound, the growth [4] was 99.5%, the growth [5] was 29.7% and the growth [6] was 11.3%. The growth [7] was 86.6%, the growth [8] was 87.7% and the growth [9] was -74.5% (active). It also gave a growth [10] of 105%.
`CSc1nc(N)c2[nH]c(-c3cc4ccccc4[nH]c3=O)nc2n1` was tested, and the growth [1] was 64.8%, the growth [2] was 94.2% and the growth [3] was 113%. It also gave a growth [4] of 109%, a growth [5] of 84.7% and a growth [6] of 78.7%. It also gave a growth [7] of 100%, a growth [8] of 83.4% and a growth [9] of 69.9%. The growth [10] was 116%.
`C=CCCCCOc1cccc(/C=C2\N=C3SCCCN3C2=O)c1` gave a growth [1] of 90%, a growth [2] of 90.1% and a growth [3] of 91.1%. The growth [4] was 99.9%, the growth [5] was 92.7% and the growth [6] was 95.3%. For the same compound, the growth [7] was 99%, the growth [8] was 87.6% and the growth [9] was 88.7%. The growth [10] was 108%.
Work on `O=C(Nc1cccc(C2=NCCN2)c1)c1ccc(N=Nc2ccc(C(=O)Nc3cccc(C4=NCCN4)c3)cc2)cc1` yielded a growth [1] of 82.2%, a growth [2] of 71.8% and a growth [3] of 48.7%. For the same compound, the growth [4] was 53.2%, the growth [5] was 16.5% and the growth [6] was 63.4%. It also gave a growth [7] of 80.4%, a growth [8] of 68.4% and a growth [9] of 75.8%. The growth [10] was 59.3%.
In the case of `COc1ccc(CNc2c3ccccc3nc3ccc(OC)cc23)cc1`, the growth [1] was 5.34% (active), the growth [2] was -2.9% (active) and the growth [3] was 27.4%. For the same compound, the growth [4] was 22.7%, the growth [5] was 16.1% and the growth [6] was 5.53% (active). The growth [7] was 11.1%, the growth [8] was 42.6% and the growth [9] was -75.1% (active). For the same compound, the growth [10] was 41.3%.
With `NC(=O)c1ccc[n+](Cc2ccccc2)c1` the growth [1] was 96.7%, the growth [2] was 101% and the growth [3] was 95.1%. For the same compound, the growth [4] was 106%, the growth [5] was 92.8% and the growth [6] was 94.6%. For the same compound, the growth [7] was 97.6%, the growth [8] was 99.7% and the growth [9] was 95.6%. The growth [10] was 103%.
`COc1cc(OC)c(C(=O)/C=C/c2cccc(OC(C)=O)c2)cc1CC=C(C)C` was tested, and the growth [1] was 55%, the growth [2] was 84.2% and the growth [3] was 77.5%. The growth [4] was 101%, the growth [5] was 44.6% and the growth [6] was 36%. The growth [7] was 64.2%, the growth [8] was 47.3% and the growth [9] was 48.3%. For the same compound, the growth [10] was 67.8%.
In the case of `c1ccc2c(N=NSc3ncnc4nc[nH]c34)c3ccccc3nc2c1`, the growth [1] was -7.02% (active), the growth [2] was 0.967% (active) and the growth [3] was 2.72% (active). The growth [4] was 12.3%, the growth [5] was 8.63% (active) and the growth [6] was -1.78% (active). The growth [7] was -59.4% (active), the growth [8] was -38.7% (active) and the growth [9] was -46.6% (active). For the same compound, the growth [10] was -37.6% (active).
In the case of `Nc1c(C(=O)Nc2ccccc2)sc2nc3c(cc12)C(=O)CCC3`, the growth [1] was 27.2%, the growth [2] was 4.34% (active) and the growth [3] was 12.4%. For the same compound, the growth [4] was 36.1%, the growth [5] was 25.7% and the growth [6] was 21.6%. The growth [7] was 25.7%, the growth [8] was 44.1% and the growth [9] was 51.2%. The growth [10] was 58.7%.
